# PubChem BioAssay (NCATS)
# Results filed as inconclusive are left out. Active and inactive are the calls of the source. Unless noted, the call rests on the fitted dose curve; in most records, active means well fitted curve in the direction sought with a large enough effect; inconclusive means small, poorly fitted or top-dose-only effect, or another doubt; inactive means no such curve, though single readings can be large; an effect the other way counts as inactive or inconclusive.
# How the values were obtained:
# [1] = target: Cytochrome P450 1A2 (Homo sapiens) (UniProt P05177); test: p450-cyp1a2 (AID 410; calls by dose curve; further: potency means the concentration at half of the fitted maximal effect)
# How it was run: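 Luminescent readout of luciferin formed from Luciferin-ME by human CYP1A2; data normalized against complete inhibition by 57 uM furafylline. Enzyme 20nM, substrate 100uM at Km, 100mM KPO4 buffer, 60 min reaction at room temperature.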
# [2] = NFAT Signaling Pathway (AID 444; active means well fitted curve in either direction with a large enough effect, not every such curve was filed as active;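 further: carbachol stimulus at about its EC50 of 1 µM final; on the % scale 0 is the no-effect control and ±100 the full control effect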); settings: Jurkat NFAT-bla M1, carbachol, beta-lactamase ratio, 5 h; at 7.69 µM (top of the series) unless noted
# How it was run: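 Jurkat cells carrying an NFAT-driven β-lactamase reporter and co-transfected muscarinic M1 receptor were treated with compound plus carbachol (1 uM final, an EC50 level) for 5 h at 37 °C. CCF4 loading followed for 1 h at RT; 460/530 nm ratio gave %activity.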
# [3] = Stat Signaling Pathway (AID 446; active means well fitted curve in either direction with a large enough effect, not every such curve was filed as active;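 further: ME-180 cervical cancer cells given 40 pM IL-6 alongside compound; SIE-controlled beta-lactamase reporter measured as 460/530 nm FRET emission ratio; on the % scale 0 is the no-effect control and ±100 the full control effect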); settings: ME-180 SIE beta-lactamase reporter, IL-6 stimulated, 5 h; at 7.69 µM (top of the series) unless noted
# How it was run: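 ME-180 cells carrying a SIE-driven beta-lactamase reporter are stimulated with 40 pM IL-6 for 5 h at 37C in the presence of compound. The 460/530 nm FRET substrate ratio is read after 2.5 h at RT. Data are normalised to 300 pM IL-6 and to 125 nM JAK inhibitor controls.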
# [4] = target: Glucocorticoid receptor (Homo sapiens) (UniProt P04150); test: GR-GFP Redistribution (AID 450;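 active means compounds whose dose series gives a full or clear partial fitted curve of increased nuclear translocation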; further: potency means the concentration at half of the fitted maximal effect); settings: U2OS GR-GFP nuclear translocation, laser cytometry, 2 h
# [5] = target: Glucocorticoid receptor (Homo sapiens) (UniProt P04150); test: GR-EFC Redistribution (AID 451; calls by dose curve; further: potency means the concentration at half of the fitted maximal effect); settings: CHO-K1 GR-EFC translocation, beta-gal luminescence, 2 h
# How it was run: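 CHO-K1 cells stably expressing nuclear-localized β-gal enzyme acceptor and GR fused C-terminally to the enzyme donor fragment; ligand-driven nuclear translocation restores β-gal by complementation. Compounds titrated up to 46 uM final, 2 h at 37 °C; luminescence read.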
# [6] = target: Mitogen-activated protein kinase 10 (Mus musculus) (UniProt Q61831); test: JNK3 AlphaScreen Assay (AID 530; active means well fitted curve in either direction with a large enough effect, not every such curve was filed as active;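 further: kinase came from lysate of stimulated human HepG2 cells; signal reports phosphorylation of biotinylated GST-cJun 1-79 at Ser73 with 10 µM ATP; on the % scale 0 is the no-effect control and ±100 the full control effect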)
# How it was run: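 Inhibitors reduce antibody binding to phosphorylated biotin-cJun, lowering AlphaScreen luminescence. Lysates from HepG2 cells pre-activated by IL-1beta plus TNF-alpha supplied JNK3; compounds were titrated.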
# [7] = target: 3',5'-cyclic-AMP phosphodiesterase 4B (Homo sapiens) (UniProt Q07343); test: qHTS Assay for Inhibitors of PDE-IV (AID 607; active means well fitted activation curve with a large enough effect in the main read-out, with a control signal flat, not every such curve was filed as active; further: % of control where 0% means no effect)
# How it was run: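 HEK293 ACTOne cells with CNG channel (1000/well), endogenous PDE4; membrane potential dye, compounds up to 22.9 uM final. Fluorescence Ex 535/Em 590; RO 20-1724 (100 uM final) as reference.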
# [8] = target: Cytochrome P450 3A4 (Homo sapiens) (UniProt P08684); test: qHTS Assay for Activators of Cytochrome P450 3A4 (AID 885); further: nearly all actives have a fitted effect of over 65% in size
# How it was run: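 Human CYP3A4 (20 nM) with Luciferin-PPXE at 25 uM (its KM) in 200 mM KPO4; 10 min compound preincubation, then NADPH regeneration and 60 min reaction at RT. Luciferin read by luminescence; normalized to 57 uM ketoconazole full inhibition.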
# [9] = qHTS Assay for Lipid Storage Modulators (AID 1519; calls by dose curve); settings: Drosophila S3 cells, BODIPY lipid droplet/cell ratio, laser cytometry, cells loaded with oleic acid; for activity change, negative = inhibition: at 57.5 µM (top of the series)
# How it was run: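 Cells seeded at 5,000 per well were treated with compounds over a concentration series and loaded with oleic acid (400 uM, as added). Lipid droplet fluorescence (488 nm excitation, 500-530 nm channel) was read by laser-scanning cytometry and normalized to 20 uM Triacsin C.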
# [10] = target: Dual specificity protein kinase CLK4 (Homo sapiens) (UniProt Q9HAZ1); test: qHTS Assay for Inhibitors of CDC-like Kinase 4 (Kinase-Glo Assay) (AID 1770); further: potency means the concentration at half of the fitted maximal effect; nearly all actives have a fitted effect of over 65% in size
# How it was run: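 Recombinant human Clk4 (25 nM) phosphorylated RS repeat peptide (100 uM) with 1 uM ATP in Tris pH 7.5/MgCl2/EGTA/DTT/Triton buffer for 4.5 h at room temperature. Residual ATP was quantified by Kinase-Glo luciferase luminescence.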
# [11] = target: Dual specificity protein kinase CLK4 (Homo sapiens) (UniProt Q9HAZ1); test: qHTS Assay for Inhibitors of CDC-like Kinase 4 (ADP-Glo Assay) (AID 1771); further: potency means the concentration at half of the fitted maximal effect; nearly all actives have a fitted effect of over 70% in size
# How it was run: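 Luminescence from ADP-Glo reports ADP produced by 25 nM Clk4 acting on 100 uM RS repeat peptide with 1 uM ATP over 1 hr at room temperature; residual ATP is depleted before ADP is converted to ATP for detection.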
# [12] = target: Ubiquitin carboxyl-terminal hydrolase 1 (Homo sapiens) (UniProt O94782); test: Inhibitors of USP1/UAF1: Pilot qHTS (AID 504865);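 further: rhodamine fluorescence freed from ubiquitin-rhodamine substrate followed over time; top concentration of the series differs between compounds; on the % scale 0 is the no-effect control and ±100 the full control effect; nearly all actives have a fitted effect of over 35% in size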
# How it was run: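 USP1/UAF1 complex (1nM) preincubated with compound 15 min at room temperature, then Ub-Rho substrate (150nM final) added. Fluorescence read kinetically at 480/540 nm, 6 reads every 60 seconds. Buffer: 50mM HEPES pH 7.8, 0.5mM EDTA, 0.1 mg/ml BSA, 1mM TCEP, 0.01% Tween-20.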
# [13] = Counterscreen qHTS for small molecule stabilizers of the endoplasmic reticulum resident proteome: GLuc-NoTag assay (AID 1508627); further: potency means the concentration at half of the fitted maximal effect;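 on activity change, negative = inhibition: SH-SY5Y cells given compound then 100 nM thapsigargin to empty ER calcium; 0% = thapsigargin alone and -100% = DMSO vehicle control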
# How it was run: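 SH-SY5Y cells stably expressing constitutively secreted GLuc (no SERCaMP tag) were pre-incubated 5 h, treated with compound for 19 h, then 100 nM thapsigargin for 4 h at 37C; medium GLuc read by coelenterazine luminescence.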
# [14] = Confirmatory qHTS for small molecule stabilizers of the endoplasmic reticulum resident proteome: Secreted ER Calcium Modulated Protein (SERCaMP) assay (AID 1508628); further: nearly all actives have a fitted effect of over 40% in size; further: potency means the concentration at half of the fitted maximal effect
# How it was run: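 SH-SY5Y cells stably expressing GLuc-SERCaMP, treated 16 h with compound (primary 1.53, 7.67, 38.3 uM; confirmation 11 concentrations, up to 76.6 uM), then 100 nM thapsigargin for 4 h. Secreted Gaussia luciferase in medium read by coelenterazine luminescence.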
# [15] = target: Lysosomal acid glucosylceramidase (Homo sapiens) (UniProt P04062); test: Glucocerebrosidase-p2 (AID 348; in the data active means potency below about 10 µM; further: potency means the concentration at half of the fitted maximal effect); settings: purified GBA, blue fluorogenic substrate, 40 min
# How it was run: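 Compounds titrated from 0.6 nM upwards against 0.2 nM enzyme in pH 5.9 citric acid/KH2PO4, taurocholate, tween-20; blue fluorogenic substrate 80 uM, 40 min room temperature, stopped and read Ex 365/Em 440 for AC50.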
# [16] = AP1 Signaling Pathway (AID 357; active means well fitted curve in either direction with a large enough effect, not every such curve was filed as active;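 further: ME-180 reporter cells stimulated with EGF at its EC50 level; on the % scale 0 is the no-effect control and ±100 the full control effect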); settings: ME-180 AP-1-bla reporter, EGF-induced, beta-lactamase ratio, 5 h; at 7.69 µM (top of the series) unless noted
# How it was run: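 Read-out was the 460nm/530nm emission ratio (excitation 405nm) after CCF4 loading for 2.5 hours at room temperature. Cells carried an AP-1-driven beta-lactamase reporter, were stimulated with EC50 EGF plus compound for 5 hours, and AC50 values came from titrations.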
# [17] = Confirmation and Secondary Assay for Modulators of Hemoglobin Beta Chain Splicing at IVS2 654 locus (AID 910);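 further: per-well total GFP intensity by laser scanning cytometry after 2-day treatment; % of control where 0% means no effect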
# How it was run: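 HeLa cells stably carrying EGFP interrupted by mutant beta-globin IVS2-654 intron (CMV-driven) were treated with compound for 2 days at 37C; corrected splicing was scored as total peak GFP intensity per well (488 nm excitation, 500-520 nm emission).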
# [18] = qHTS Assay for Identification of Small Molecule Agonists for Hypoxia Response Element Signaling Pathway (AID 914; active means well fitted activation curve with a large enough effect in the signal ratio, with a control signal flat, not every such curve was filed as active; the % refers to the signal ratio; further: % of control where 0% means no effect); settings: ME-180 (cervical carcinoma) HRE-bla reporter, beta-lactamase ratio, CoCl2, 17 h; activation: stronger effect = higher value
# How it was run: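 HRE-bla ME-180 assay for agonist-like enhancement of an EC50 CoCl2 stimulus: 17 h at 37 degrees Celsius, CCF4 for 2.5 h, ratiometric 460/530 nm signal converted to %Activity and fitted to AC50.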
# [19] = Confirmation and Secondary Assay for Modulators of Hemoglobin Beta Chain Splicing at IVS2 705 locus (AID 930);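 further: HeLa cells stably expressing the EGFP-705 splicing reporter; GFP fluorescence per well restored by corrected splicing of the IVS2-705 intron in EGFP; % of control where 0% means no effect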
# How it was run: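 HeLa IVS2-705 EGFP reporter cells, 500/well, compound 2 d at 37C; correct splicing yields fluorescent EGFP. Control: 500 nM antisense PNA. Read-out: total peak GFP intensity.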
# [20] = measured here: cell count channel max response
# [21] = measured here: lipid channel max response
# Sequence of Glucocorticoid receptor (Homo sapiens) (P04150 whole entry, looked up, the tested form may be a part): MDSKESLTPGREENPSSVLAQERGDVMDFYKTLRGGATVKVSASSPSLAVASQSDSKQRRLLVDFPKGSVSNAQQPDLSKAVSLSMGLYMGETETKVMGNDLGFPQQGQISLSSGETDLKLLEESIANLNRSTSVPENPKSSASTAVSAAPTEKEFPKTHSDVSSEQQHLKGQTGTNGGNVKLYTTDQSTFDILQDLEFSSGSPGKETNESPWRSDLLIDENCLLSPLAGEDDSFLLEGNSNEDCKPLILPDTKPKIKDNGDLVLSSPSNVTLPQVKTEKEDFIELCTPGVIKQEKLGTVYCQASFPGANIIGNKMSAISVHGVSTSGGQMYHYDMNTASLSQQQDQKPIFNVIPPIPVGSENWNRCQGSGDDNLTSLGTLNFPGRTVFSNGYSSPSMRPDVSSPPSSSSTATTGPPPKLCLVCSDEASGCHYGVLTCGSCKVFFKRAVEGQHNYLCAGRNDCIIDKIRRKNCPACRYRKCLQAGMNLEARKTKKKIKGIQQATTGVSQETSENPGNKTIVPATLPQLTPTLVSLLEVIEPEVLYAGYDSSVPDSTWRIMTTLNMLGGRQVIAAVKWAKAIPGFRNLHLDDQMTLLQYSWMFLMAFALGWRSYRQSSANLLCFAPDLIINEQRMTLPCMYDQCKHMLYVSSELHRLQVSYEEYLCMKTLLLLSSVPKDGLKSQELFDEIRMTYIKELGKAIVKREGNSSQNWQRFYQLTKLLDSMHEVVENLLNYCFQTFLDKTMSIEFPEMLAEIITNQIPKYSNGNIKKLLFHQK
# Sequence of Dual specificity protein kinase CLK4 (Homo sapiens) (Q9HAZ1 whole entry, looked up): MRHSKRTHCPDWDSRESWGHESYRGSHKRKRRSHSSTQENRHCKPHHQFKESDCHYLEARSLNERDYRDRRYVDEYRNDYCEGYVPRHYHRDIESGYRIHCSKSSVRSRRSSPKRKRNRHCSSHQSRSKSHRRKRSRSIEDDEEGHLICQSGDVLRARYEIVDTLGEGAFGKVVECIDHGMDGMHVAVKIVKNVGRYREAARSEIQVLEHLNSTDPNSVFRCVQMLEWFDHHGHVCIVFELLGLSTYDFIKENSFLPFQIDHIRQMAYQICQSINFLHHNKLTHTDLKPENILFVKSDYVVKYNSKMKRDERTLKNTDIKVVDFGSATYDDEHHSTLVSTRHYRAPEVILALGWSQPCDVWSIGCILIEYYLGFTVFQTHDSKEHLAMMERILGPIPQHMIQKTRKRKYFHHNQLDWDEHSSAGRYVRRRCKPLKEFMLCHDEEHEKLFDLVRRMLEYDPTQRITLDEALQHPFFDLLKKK
# Sequence of Lysosomal acid glucosylceramidase (Homo sapiens) (P04062 whole entry, looked up): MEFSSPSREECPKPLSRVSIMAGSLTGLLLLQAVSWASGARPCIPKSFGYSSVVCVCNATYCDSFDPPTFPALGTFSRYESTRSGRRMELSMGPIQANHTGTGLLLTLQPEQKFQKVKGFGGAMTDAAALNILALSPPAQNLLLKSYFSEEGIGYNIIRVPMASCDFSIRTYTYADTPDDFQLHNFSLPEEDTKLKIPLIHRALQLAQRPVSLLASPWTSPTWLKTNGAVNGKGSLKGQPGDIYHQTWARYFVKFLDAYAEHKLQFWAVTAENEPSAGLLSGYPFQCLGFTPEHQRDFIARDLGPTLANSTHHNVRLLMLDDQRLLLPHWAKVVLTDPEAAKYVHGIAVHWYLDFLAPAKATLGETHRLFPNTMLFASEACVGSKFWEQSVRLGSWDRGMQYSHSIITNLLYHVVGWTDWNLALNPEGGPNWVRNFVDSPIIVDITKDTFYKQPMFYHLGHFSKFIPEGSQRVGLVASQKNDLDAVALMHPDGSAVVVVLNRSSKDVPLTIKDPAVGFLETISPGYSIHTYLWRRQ
# Sequence of 3',5'-cyclic-AMP phosphodiesterase 4B (Homo sapiens) (Q07343 whole entry, looked up): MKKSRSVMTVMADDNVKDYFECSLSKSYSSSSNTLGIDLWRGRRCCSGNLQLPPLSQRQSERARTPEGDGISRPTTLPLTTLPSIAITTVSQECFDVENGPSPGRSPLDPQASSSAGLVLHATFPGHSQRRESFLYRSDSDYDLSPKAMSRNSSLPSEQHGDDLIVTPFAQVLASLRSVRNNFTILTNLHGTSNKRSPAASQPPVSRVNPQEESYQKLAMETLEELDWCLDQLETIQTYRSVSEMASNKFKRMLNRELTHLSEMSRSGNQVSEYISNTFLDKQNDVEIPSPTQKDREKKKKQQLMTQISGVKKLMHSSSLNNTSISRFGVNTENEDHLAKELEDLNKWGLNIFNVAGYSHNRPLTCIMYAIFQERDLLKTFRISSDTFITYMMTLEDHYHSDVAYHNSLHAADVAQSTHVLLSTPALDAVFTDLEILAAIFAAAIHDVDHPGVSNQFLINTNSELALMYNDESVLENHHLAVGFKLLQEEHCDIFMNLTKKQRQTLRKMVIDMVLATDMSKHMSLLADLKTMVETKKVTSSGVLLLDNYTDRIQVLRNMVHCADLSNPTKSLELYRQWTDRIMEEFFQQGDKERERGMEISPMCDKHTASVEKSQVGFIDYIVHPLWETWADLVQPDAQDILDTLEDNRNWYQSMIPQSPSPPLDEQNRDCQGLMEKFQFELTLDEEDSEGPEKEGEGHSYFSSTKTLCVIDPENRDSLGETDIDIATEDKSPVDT
# Sequence of Ubiquitin carboxyl-terminal hydrolase 1 (Homo sapiens) (O94782 whole entry, looked up): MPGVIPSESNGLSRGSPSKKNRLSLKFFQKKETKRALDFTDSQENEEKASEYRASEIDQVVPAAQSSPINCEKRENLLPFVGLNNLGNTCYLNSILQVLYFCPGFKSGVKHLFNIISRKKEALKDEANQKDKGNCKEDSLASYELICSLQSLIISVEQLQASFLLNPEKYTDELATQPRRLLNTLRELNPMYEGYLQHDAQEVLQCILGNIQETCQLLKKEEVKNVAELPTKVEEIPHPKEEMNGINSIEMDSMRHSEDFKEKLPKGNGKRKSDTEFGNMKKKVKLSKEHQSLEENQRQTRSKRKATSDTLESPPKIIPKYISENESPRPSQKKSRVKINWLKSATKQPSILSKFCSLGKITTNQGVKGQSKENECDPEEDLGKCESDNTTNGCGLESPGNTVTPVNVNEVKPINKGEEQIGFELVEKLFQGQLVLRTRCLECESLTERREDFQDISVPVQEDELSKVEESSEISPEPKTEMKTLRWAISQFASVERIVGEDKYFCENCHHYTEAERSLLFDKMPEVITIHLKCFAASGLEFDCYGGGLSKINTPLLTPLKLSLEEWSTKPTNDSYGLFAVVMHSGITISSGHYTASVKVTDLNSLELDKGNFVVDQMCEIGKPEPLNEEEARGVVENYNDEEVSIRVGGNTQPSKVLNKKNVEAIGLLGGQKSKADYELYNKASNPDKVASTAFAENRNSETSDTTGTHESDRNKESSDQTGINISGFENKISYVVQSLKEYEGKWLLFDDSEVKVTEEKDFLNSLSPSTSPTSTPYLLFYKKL
# Sequence of Cytochrome P450 1A2 (Homo sapiens) (P05177 whole entry, looked up): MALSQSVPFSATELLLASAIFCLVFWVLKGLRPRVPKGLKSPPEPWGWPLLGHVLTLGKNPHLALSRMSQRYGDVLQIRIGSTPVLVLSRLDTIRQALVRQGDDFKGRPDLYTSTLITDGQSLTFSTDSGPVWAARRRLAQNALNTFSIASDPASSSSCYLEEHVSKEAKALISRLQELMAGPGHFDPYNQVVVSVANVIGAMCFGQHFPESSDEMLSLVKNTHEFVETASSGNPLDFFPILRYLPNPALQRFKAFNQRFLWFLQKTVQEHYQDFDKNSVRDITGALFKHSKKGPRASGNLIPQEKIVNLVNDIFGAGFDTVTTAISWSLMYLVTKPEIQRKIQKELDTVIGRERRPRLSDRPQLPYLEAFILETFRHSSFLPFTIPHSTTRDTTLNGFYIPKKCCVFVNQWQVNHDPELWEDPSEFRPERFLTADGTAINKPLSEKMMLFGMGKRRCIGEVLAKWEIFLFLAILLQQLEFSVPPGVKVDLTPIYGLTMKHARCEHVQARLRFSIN
# Sequence of Cytochrome P450 3A4 (Homo sapiens) (P08684 whole entry, looked up): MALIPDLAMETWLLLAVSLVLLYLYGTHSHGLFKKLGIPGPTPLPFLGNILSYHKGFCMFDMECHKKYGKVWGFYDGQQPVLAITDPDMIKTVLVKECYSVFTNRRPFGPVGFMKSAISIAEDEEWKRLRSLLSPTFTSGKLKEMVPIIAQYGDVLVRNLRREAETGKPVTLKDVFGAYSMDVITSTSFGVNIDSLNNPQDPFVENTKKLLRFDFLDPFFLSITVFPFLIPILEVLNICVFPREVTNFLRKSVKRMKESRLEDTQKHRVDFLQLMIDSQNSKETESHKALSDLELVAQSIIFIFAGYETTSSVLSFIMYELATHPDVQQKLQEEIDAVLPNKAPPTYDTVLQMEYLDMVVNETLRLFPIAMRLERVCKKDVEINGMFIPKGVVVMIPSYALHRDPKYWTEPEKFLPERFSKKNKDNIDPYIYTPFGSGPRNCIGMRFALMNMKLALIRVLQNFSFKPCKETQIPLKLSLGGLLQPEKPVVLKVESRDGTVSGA
compound,measurement,setting,value
COc1cccc(-c2ccc3ncnc(N4CCN(C)CC4)c3c2)c1,Potency,[1],3.98 µM (active)
same,"activity change, negative = inhibition",[2],13% (inactive)
same,"activity, negative = inhibition",[3],-6.09% (inactive)
same,Potency,[4],> 46 µM (inactive)
same,Potency,[5],> 46 µM (inactive)
same,outcome,[6],inactive
same,Potency,[7],inactive
same,Potency,[8],inactive
same,"activity change, negative = inhibition",[9],-0.228% (inactive)
same,max response,[9]; [20],8.77%
same,max response,[9]; [21],10.1%
same,Potency,[10],3.55 µM (active)
same,Potency,[11],3.98 µM (active)
same,Potency,[12],inactive
same,Potency,[13],35.5 µM (active)
same,Potency,[14],39.8 µM (active)
CN1CCN(c2ncc3nc(-c4cc(F)cc(F)c4)c(=O)n(-c4ccccc4)c3n2)CC1,Potency,[15],> 11.4 µM (inactive)
same,Potency,[4],> 9.22 µM (inactive)
same,Potency,[5],> 46 µM (inactive)
same,outcome,[6],inactive
same,"activity change, negative = inhibition",[9],2.22% (inactive)
same,max response,[9]; [20],13.7%
same,max response,[9]; [21],14.9%
same,Potency,[13],inactive
same,Potency,[14],inactive
Clc1ccccc1-c1nc(N2CCNCC2)c2ccccc2n1,Potency,[15],> 11.4 µM (inactive)
same,"activity change, negative = inhibition",[16],-2.1% (inactive)
same,Potency,[1],2.51 µM (active)
same,"activity change, negative = inhibition",[2],-0.528% (inactive)
same,"activity, negative = inhibition",[3],9.64% (inactive)
same,Potency,[5],> 46 µM (inactive)
same,outcome,[6],inactive
same,Potency,[7],inactive
same,Potency,[8],inactive
same,outcome,[17],inactive
same,activation,[18],16.5% (inactive)
same,outcome,[19],inactive
same,"activity change, negative = inhibition",[9],3.77% (inactive)
same,max response,[9]; [20],7.62%
same,max response,[9]; [21],12%
same,Potency,[12],inactive
same,Potency,[13],inactive
same,Potency,[14],12.6 µM (active)
